Results: PubChem BioAssay AID430 (Sanford-Burnham Center for Chemical Genomics, 2006)
Among all 63,000 compounds or so, about 1,100 (1.7%) were called active. Many of the other results were omitted from the sample, so actives are more common in it than they were. Potency and affinity values are given separately. Unmarked numbers belong to inactive results. Rule as the data show it: active = cytotoxicity above about 50%; inactive = the rest.

assay: HPDE-C7 pancreatic duct cell viability loss – fluorescence, HTS (AID 430); details: HPDE-C7 pancreatic duct cells viability, at 10 µM, stronger effect = higher value;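 also: cells exposed to compound for 48 hours before viability readout; 0% = vehicle and 100% = reference cytotoxic drug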

Row | SMILES | cytotoxicity
1 | Cn1c(=O)c2c(nc(Oc3ccccn3)n2C)n(C)c1=O | -12.5%
2 | Cc1ccc(-c2nnn(CC(=O)N(Cc3cccs3)C(C(=O)NC(C)(C)C)c3ccco3)n2)o1 (stereo not given) | -3.6%
3 | CCOc1ccc(-c2ncncc2-c2ccc(OC)cc2)c(O)c1 | -11.9%
4 | O=C(Nc1ccc(F)cc1F)c1cc(-c2ccco2)on1 | -5.3%
5 | COc1cccc2c1C(=O)c1c(O)c3c(c(O)c1C2=O)C[C@@](O)(C(=O)CO)C[C@@H]3O[C@H]1C[C@H](N)[C@H](O)[C@H](C)O1 | 102% (active)
6 | CCOc1ccccc1NC(=O)CCn1c(=O)oc2ccccc21 | 0.7%
7 | c1ccc(-c2nn3c(Cn4nnc5ccccc54)nnc3s2)nc1 | -48.7%
8 | CCS(=O)(=O)N1CCCC(C(=O)NCc2ccc3c(c2)OCO3)C1 (stereo not given) | -13.3%
9 | COCCNC(=O)c1c(N)n(CCCn2ccnc2)c2nc3ccccc3nc12 | 7%
10 | CC1(C)Cc2c(C#N)c(N3CCN(C(=O)c4ccccc4)CC3)nc(-c3ccco3)c2CS1 | 11.4%
11 | CNCCOCC(O)CSc1ccccc1 (stereo not given) | 1.2%
12 | O=C(Nc1ccc(Cl)cc1)c1cc2nc(-c3ccco3)cc(C(F)(F)F)n2n1 | 66.2% (active)
13 | CCc1nnc(NC(=O)c2c(O)c3cccc4c3n(c2=O)CC4)s1 | 34.5%
14 | CC(=O)Nc1c2c3c(cccc3n(C)c1=O)C(=O)c1ccccc1-2 | -6.7%
15 | O=C1CCC(=O)N1CC(=O)N1c2ccccc2Sc2ccccc21 | -7.4%
16 | COC(=O)C1=C(O)CSC1=Nc1cccc(C(F)(F)F)c1 | 6.1%
17 | O=C(NCc1cccnc1)c1cc(-c2ccco2)on1 | 1.9%
18 | COC(=O)c1ccc(Oc2nc(C)cc(Oc3ccccc3)n2)cc1 | -4.8%
19 | Cc1cc(C)c2cc(C#N)c(SCC(=O)NCC3CCCO3)nc2c1 (stereo not given) | -15.1%
20 | CCn1c2ccccc2c2cc(CN3CCN(C(=O)c4ccco4)CC3)ccc21 | -25.2%
21 | Cc1cccc(N2CCN(c3cccc(C)c3)C2c2cccnc2)c1 | 52.6% (active)
22 | CCCCNC(=O)CS(=O)Cc1nc(-c2cccc(C)c2)oc1C (stereo not given) | 0.4%
23 | CCc1nccn1S(=O)(=O)c1ccc(C)c(C)c1 | 2.1%
24 | Cc1nc(NC(=O)c2ccccc2)sc1-c1csc(N)n1 | 39.2%

Row | SMILES | cytotoxicity
25 | CCN1CCN(c2ncc3c(n2)CC(c2ccc(OC)c(OC)c2)CC3=O)CC1 (stereo not given) | 7.7%
26 | CC1CCCN(S(=O)(=O)c2ccc(S(=O)(=O)N3CCCN(Cc4ccccc4)C3)cc2)C1 (stereo not given) | 3.7%
27 | CC1(C)Oc2ccc3ccc(=O)oc3c2-c2cnoc21 | -3.6%
28 | O=C(Nc1ccc2c(c1)OCCO2)C1CCN(S(=O)(=O)c2ccc(Br)s2)CC1 | 6.5%
29 | CC(C)CCNC(=O)c1cccc(Cl)c1 | 1.2%
30 | O=C1CC(O)(C(F)F)Oc2ccc3ccccc3c21 (stereo not given) | -12.2%
31 | Cc1onc(-c2ccccc2Cl)c1C(=O)N1CCN=C1SCc1cccnc1 | -11.9%
32 | Cc1cc(C)c2nc(N3CCCN(C(=O)c4ccco4)CC3)c(C#N)cc2c1 | 57.4% (active)
33 | CC(=O)Nc1cc(C(=O)N2CCOCC2)ccc1S(=O)(=O)c1ccc(C)cc1 | -15.2%
34 | CC1CC(C)CN(c2oc(-c3ccccc3Cl)nc2C#N)C1 (stereo not given) | 2.5%
35 | O=C(O)c1ccc(NC(=O)C2CC=CCC2C(=O)O)cc1 (stereo not given) | -3.4%
36 | COc1cc(-c2ccc(NC(=O)CN3CCCCC3)c(OC)c2)ccc1NC(=O)CN1CCCCC1 | -11.3%
37 | CCSc1nnc(NC(=O)CN(C)S(=O)(=O)c2ccc(F)cc2)s1 | -4.8%
38 | COc1cccc(-c2cc(C(F)(F)F)nc(N3CCCCC3)n2)c1 | -12.8%
39 | Cn1c(NCCCO)nc2c(c1=O)C1(CCCCC1)Cc1ccccc1-2 | 53.9% (active)
40 | COc1ccc(-n2c(Cc3cccn3C)nnc2SCC(=O)Nc2nccs2)cc1 | 5.7%
41 | CCCn1c(NC(=O)c2ccccc2)nc2ccccc21 | -20.2%
42 | COc1ccc(C(N)=O)cc1N | -18.1%
43 | C(=N\n1cnnc1)/c1cn(-c2cccs2)nc1-c1ccccc1 | -5.7%
44 | COc1ccc(CCN2C(=O)c3[nH]nc(-c4ccccc4O)c3C2c2ccccc2)cc1OC (stereo not given) | 54.9% (active)
45 | c1ccc(-c2cc(-c3nc(-c4cccnc4)no3)c3ccccc3n2)cc1 | -11.7%
46 | CCc1ccc(-c2nc(C(N)=O)c3[nH]c(=O)n(-c4ccccc4OC)c3n2)cc1 | 52.3% (active)
47 | Cc1ccc(OCc2nc(-c3ccccn3)no2)c(Br)c1 | 12.5%
48 | O=C(c1cc(-c2cccs2)on1)N1CCc2ccccc2C1 | 2.3%

Row | SMILES | cytotoxicity
49 | Cc1ccc(/C(O)=C2\C(=O)C(=O)N(CC(C)O)C2c2ccc(N(C)C)cc2)cc1 (stereo not given) | 0%
50 | Cc1cccc2cc(CN(CC3CCCO3)C(=O)NC3CCCCC3)c(=O)[nH]c12 (stereo not given) | -7.6%
51 | CCc1ccccc1NC(=O)CCc1nc(-c2ccc(C)cc2)no1 | -5.6%
52 | O=C(O)Cn1cc(C(=O)c2cccs2)c2ccccc21 | -14%
53 | O=C(c1ccc2ccccc2c1)N1CCN(c2ccccc2)CC1 | -4.8%
54 | COC(=O)c1c(NC(C)=O)sc2c1CCCC2 | -2%
55 | CC(C)c1nnc(NC(=O)CCS(=O)(=O)c2nc(-c3cccs3)cc(C(F)(F)F)n2)s1 | 87% (active)
56 | Cc1csc(NC(=O)CSc2nnc(-c3ccc(S(=O)(=O)N4CCCC4)cc3)o2)n1 | -13.8%
57 | O=C(CSc1nnc(-c2ccco2)c(-c2ccco2)n1)Nc1ccccc1 | 9.9%
58 | COc1ccccc1-c1cc(C(F)(F)F)nc(S(=O)(=O)CCCC(=O)Nc2cc(C)on2)n1 | 38.2%
59 | Cn1nc(-c2ccc(Cl)cc2)c2cc(C(=O)NCCCN3CCOCC3)sc21 | 8.3%
60 | COc1ccc(-c2nnc3ccc(SCC(=O)N4CCN(c5ccccc5)CC4)nn23)cc1 | -6.6%
61 | CN1CCN(S(=O)(=O)c2ccc(NC(=O)c3cccs3)cc2)CC1 | -7.7%
62 | COc1cc2c(cc1OC)CN(C(=O)c1ccccc1C(=O)O)CC2 | -15.6%
63 | Cc1cc(C)n(-c2nnc3n2N=C(c2c[nH]c4ccccc24)CS3)n1 | 51.3% (active)
64 | COc1cc(C2CC(=O)c3c([nH]c(C(=O)OCCOC(C)C)c3C)C2)cc(OC)c1OC (stereo not given) | 2.4%
65 | COc1cccc(-c2nc(-c3ccc(NC(=O)c4cccnc4)cc3)no2)c1 | 70.7% (active)
66 | CCCOC(=O)c1ccc(-c2c(C)noc2-c2ccc(OC)cc2O)o1 | -2.8%
67 | CCOC(=O)c1ccc(NC(=O)CCc2nc(-c3ccccc3Cl)no2)cc1 | 74.8% (active)
68 | O=C(CCCOc1ccc(Cl)cc1)N1CCOCC1 | -10.1%
69 | NC1(N)OC(CN2C(=O)c3ccccc3C2=O)CS1 (stereo not given) | -15%
70 | CCOc1ccc(-c2[nH]ncc2Oc2cccc(OC)c2)c(O)c1 | 55.5% (active)
71 | COc1ccc(C(=O)OC(C)CN2CCOCC2)cc1OC (stereo not given) | -1.4%
72 | COC(=O)c1cc(OC)c(OC)cc1N=CC1=C(O)CC(C)(C)CC1=O | 10.3%

Row | SMILES | cytotoxicity
73 | Cc1cc2cc(CCNC(=O)CC(C)C)c(=O)[nH]c2cc1C | 3.7%
74 | COc1cccc(C=Nc2cc(C)on2)c1O | -3.2%
75 | CCCCS(=O)(=O)NC1=NCN(CCO)CN1 | -7.4%
76 | COc1ccc2[nH]c(=O)c(CN(C(=O)c3ccccn3)C3CCCCC3)cc2c1 | -30.2%
77 | CCOc1ccc(NS(=O)(=O)c2ccc(SC)cc2)cc1 | 7.2%
78 | CNC(=O)c1ccccc1NC(=O)c1c(O)c2c([nH]c1=O)CCCC2 | 0%
79 | CCOC(=O)c1[nH]c(C)c(C(=O)NCc2ccc(C)cc2)c1C | -17.6%
80 | c1ccc(Nc2ccccc2Nc2ccccn2)nc1 | -35.9%
81 | O=C(OCC(=O)N1CCN(C(=O)COC(=O)c2ccncc2)CC1)c1ccncc1 | -7.9%
82 | CCOC(=O)N1CCN(C(=O)C2CCCN(S(C)(=O)=O)C2)CC1 (stereo not given) | 2.7%
83 | COc1cccc(N2CCN(CC(=O)c3c[nH]c4ccc(OC)cc34)CC2C)c1 (stereo not given) | 9.5%
84 | C=CCn1c(SCc2csc(C)n2)nc2scc(-c3ccc(C)o3)c2c1=O | 86.5% (active)
85 | COc1ccccc1N1CCN(c2nc(-c3ccccc3)cc(C(F)(F)F)n2)CC1 | 10.1%
86 | CNC(=O)c1ccc(N(Cc2ccccc2)S(C)(=O)=O)cc1 | 2.3%
87 | COc1ccc(C(=O)c2ccc(N(C)C)cc2)c(OC)c1 | 68.7% (active)
88 | CCCCn1c2nc3ccccc3nc2c2c(=O)n(C(C)CC)cnc21 (stereo not given) | -10.4%
89 | Cn1c(=O)[nH]c(=O)c2c1ncn2CCN1CCCCC1 | -5.6%
90 | O=C(CCCOc1ccc(Cl)cc1Cl)N1CCN(c2ccccn2)CC1 | 3.1%
91 | CCC(=O)N1CCc2cc(Br)cc(S(=O)(=O)N3CCCCCC3)c21 | -12.2%
92 | N#Cc1c(-c2ccccc2)cc(C2CC2)nc1N | -2.8%
93 | Cc1ccc(-c2nnn(CCC(=O)N3CCCCC3C)n2)cc1 (stereo not given) | -5.2%
94 | CC1Cc2cc(-c3csc(NC(=O)Cc4cccs4)n3)ccc2N1S(C)(=O)=O (stereo not given) | 56.2% (active)
95 | Cc1cccc(CN2CCN(c3ccccn3)CC2)c1 | -18.2%
